Rows were chosen to be rich in hits. Some 4.2% of all compounds tested hit in one or more screens of this group.
TIM10 inh – TIM10 yeast growth inhibition | S. cerevisiae TIM10 strain growth, BacTiter-Glo luminescence, 24 h | inhibition, % at 10 µM | hit rate 1.4% among 330,000 | AID 463195;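 active = inhibition of 40% or more at the single tested concentration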;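 also: wild-type TIM10 isogenic control strain grown at permissive 25 °C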
V-ATPase pHluor – alters yeast V-ATPase proton transport; S. cerevisiae, pHLuorin cytosolic pH fluorescence; response, % at 10 µM; hit rate 0.37% among 350,000; AID 504577; in the data active = response mostly above about 7.3%, no sharp cut-off; inactive = mostly below about 5.4%; also: actives read high
tim23-1 inh – tim23-1 yeast growth inhibition | S. cerevisiae tim23-1 growth, BacTiter-Glo luminescence, 24 h | inhibition, % at 20 µM | hit rate 1.3% among 330,000;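 active = growth inhibition of the mutant yeast at or above 50%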;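 also: temperature-sensitive mutant grown at 25 °C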
tim10-1 inh – tim10-1 yeast growth inhibition; S. cerevisiae tim10-1 ts strain growth, BacTiter-Glo, 24 h; inhibition, % at 20 µM; hit rate 2.2% among 330,000; AID 463190;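 active = inhibition of at least 40%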;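 also: mutant grown at 25 °C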
NALP3 yeast inh – NALP3 inhibition in yeast; Yeast reconstituted NLRP3/ASC/caspase-1, beta-gal luminescence, 24 h; inhibition, % at 10 µM; hit rate 0.39% among 330,000; AID 2825;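 active = inhibition of 50% or more; inactive = inhibition below 50%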
NALP1 yeast inh – blocks the NALP1 inflammasome reconstituted in yeast. S. cerevisiae NALP1/ASC/caspase-1 growth, X-gal OD620, 72 h. inhibition, % at 10 µM. hit rate 0.61% among 280,000. AID 2071; in the data active = inhibition mostly above about 24%, no sharp cut-off; inactive = mostly below about 32%
tim10-1 confirm – tim10-1 yeast growth inhibition, confirmed | shares compounds with tim10-1 inh | S. cerevisiae tim10-1 ts strain growth, BacTiter-Glo, 24 h | inhibition, % at 20 µM | hit rate 56% among 7,400;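 active = inhibition of yeast growth at or above a set limit in either of two repeat tests at 20 µM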;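 also: tim10-1 mutant grown at permissive 25 °C to find synthetic lethal compounds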
A number is an active result.

What do the screens show for `O=C(Nc1sc2c(c1C(=O)NCC(O)CO)CCCC2)c1ccccc1` (configuration not stated)?
TIM10 inh: inactive; V-ATPase pHluor: inactive; tim23-1 inh: inactive; tim10-1 inh: inactive; NALP3 yeast inh: inactive

What do the screens show for `Cc1cc(=O)oc2cc(OCc3nnc(-c4ccccc4Br)o3)ccc12`?
TIM10 inh: inactive; V-ATPase pHluor: inactive; tim23-1 inh: inactive; tim10-1 inh: 44; NALP3 yeast inh: inactive; NALP1 yeast inh: inactive; tim10-1 confirm: inactive

Results for c1ccc(Cn2nnc3c(N4CCC5(CC4)OCCO5)ncnc32)cc1 ?
TIM10 inh: inactive; V-ATPase pHluor: inactive; tim23-1 inh: inactive; tim10-1 inh: 42; NALP3 yeast inh: inactive; NALP1 yeast inh: inactive; tim10-1 confirm: inactive

Results for CCOC(=O)C1=C(C)N=c2s/c(=C\c3ccc(OCC(=O)O)cc3)c(=O)n2C1c1ccc(Cl)cc1 (configuration not stated) ?
TIM10 inh: inactive; V-ATPase pHluor: inactive; tim23-1 inh: inactive; tim10-1 inh: inactive; NALP3 yeast inh: inactive; NALP1 yeast inh: inactive

Results for COc1cc(C(=O)OC(C)CN2CCCCC2)cc(OC)c1OC (configuration not stated) ?
TIM10 inh: inactive; V-ATPase pHluor: inactive; tim23-1 inh: inactive; tim10-1 inh: inactive; NALP3 yeast inh: inactive; NALP1 yeast inh: inactive

Results for NS(=O)(=O)c1ccc(CCNC(=O)C2CC(=O)N(Cc3ccccc3Cl)C2)cc1 (configuration not stated) ?
TIM10 inh: inactive; V-ATPase pHluor: inactive; tim23-1 inh: inactive; tim10-1 inh: inactive; NALP3 yeast inh: inactive

What do the screens show for `C/C(=N\NC(=S)Nc1cc(S(=O)(=O)N2CCOCC2)ccc1Cl)c1ccc(N2CCOCC2)cc1`?
TIM10 inh: inactive; V-ATPase pHluor: inactive; tim23-1 inh: inactive; tim10-1 inh: inactive; NALP3 yeast inh: inactive; NALP1 yeast inh: inactive

How did OCCN1CCN(CCCN2c3ccccc3Sc3ccc(Cl)cc32)CC1 do in these assays?
TIM10 inh: inactive; V-ATPase pHluor: inactive; tim23-1 inh: inactive; tim10-1 inh: 43; NALP3 yeast inh: inactive; NALP1 yeast inh: inactive; tim10-1 confirm: inactive

What do the screens show for `COc1ccccc1-c1noc(CCC(=O)Nc2cccnc2)n1`?
V-ATPase pHluor: inactive

How did Cc1cc(C)n(S(=O)(=O)c2ccc(C(C)(C)C)cc2)n1 do in these assays?
TIM10 inh: inactive; V-ATPase pHluor: inactive; tim23-1 inh: inactive; tim10-1 inh: 43; NALP3 yeast inh: inactive; NALP1 yeast inh: inactive; tim10-1 confirm: 38

What do the screens show for `CC(/C=N/Nc1nc(C)cc(C)n1)=C\c1ccc(C(C)C)cc1`?
TIM10 inh: inactive; V-ATPase pHluor: inactive; tim23-1 inh: inactive; tim10-1 inh: 46.5; NALP3 yeast inh: inactive; NALP1 yeast inh: inactive; tim10-1 confirm: 35.1

How did C[C@@H]1CCCCO[C@@H](CN(C)S(C)(=O)=O)[C@@H](C)CN([C@H](C)CO)C(=O)c2cc(N(C)C)ccc2O1 do in these assays?
V-ATPase pHluor: inactive

How did COc1cccc(/C=N/Nc2ncnc(Cl)c2N)c1O do in these assays?
TIM10 inh: inactive; V-ATPase pHluor: inactive; tim23-1 inh: inactive; tim10-1 inh: inactive; NALP3 yeast inh: inactive; NALP1 yeast inh: inactive

Results for CC(C)(C)C(=O)OCc1nc(-c2ccc(Cl)cc2)cs1 ?
TIM10 inh: inactive; V-ATPase pHluor: inactive; tim23-1 inh: inactive; tim10-1 inh: 45; NALP3 yeast inh: inactive; NALP1 yeast inh: inactive; tim10-1 confirm: 42

What do the screens show for `CN=C(NC1CCCCC1)c1ccc([N+](=O)[O-])cc1`?
TIM10 inh: inactive; V-ATPase pHluor: inactive; tim23-1 inh: inactive; tim10-1 inh: inactive; NALP3 yeast inh: inactive; NALP1 yeast inh: inactive

What do the screens show for `CN(c1nc(-c2ccc(Br)cc2)cs1)C1CCS(=O)(=O)C1` (configuration not stated)?
TIM10 inh: inactive; V-ATPase pHluor: inactive; tim23-1 inh: inactive; tim10-1 inh: inactive; NALP3 yeast inh: inactive; NALP1 yeast inh: inactive

Results for C/C(=N\NC(=O)c1cc(Br)ccc1O)c1ccccn1 ?
TIM10 inh: inactive; V-ATPase pHluor: inactive; tim23-1 inh: inactive; tim10-1 inh: inactive; NALP3 yeast inh: inactive; NALP1 yeast inh: inactive

How did CCc1ccc(N2CC(C(=O)Nc3cccc(S(=O)(=O)N4CCCC4)c3)CC2=O)cc1 (configuration not stated) do in these assays?
TIM10 inh: inactive; V-ATPase pHluor: inactive; tim23-1 inh: inactive; tim10-1 inh: inactive; NALP3 yeast inh: inactive

What do the screens show for `Cn1ncc2c(Nc3cccc(Cl)c3)nc(Nc3cccc(Cl)c3)nc21`?
TIM10 inh: inactive; V-ATPase pHluor: inactive; tim23-1 inh: inactive; tim10-1 inh: 54; NALP3 yeast inh: inactive; NALP1 yeast inh: inactive; tim10-1 confirm: 45

What do the screens show for `CCOC(=O)c1cc(-c2ccc(F)cc2)n(CC(=O)NCc2cccnc2)c1C`?
TIM10 inh: inactive; V-ATPase pHluor: inactive; tim23-1 inh: inactive; tim10-1 inh: inactive; NALP3 yeast inh: inactive; NALP1 yeast inh: inactive

What do the screens show for `Cc1ccc(-c2nc(C#N)c(NCc3cccc4c3OCO4)o2)cc1`?
TIM10 inh: inactive; V-ATPase pHluor: inactive; tim23-1 inh: inactive; tim10-1 inh: 44; NALP3 yeast inh: inactive; NALP1 yeast inh: inactive; tim10-1 confirm: inactive

What do the screens show for `CCOc1cc(N2CCOCC2)c(OCC)cc1NC(=O)COC(=O)CCOc1ccc(C)cc1`?
TIM10 inh: inactive; V-ATPase pHluor: inactive; tim23-1 inh: inactive; tim10-1 inh: 41; NALP3 yeast inh: inactive; tim10-1 confirm: 29

How did N#Cc1cc2cc3c(cc2nc1NCCNC(=S)NCCCN1CCOCC1)OCO3 do in these assays?
TIM10 inh: inactive; V-ATPase pHluor: inactive; tim23-1 inh: inactive; tim10-1 inh: inactive; NALP3 yeast inh: inactive; NALP1 yeast inh: inactive

Results for C#CCOCCOCCOCCNc1nc(N2CCN(C(=O)[C@H](CCC(=O)O)n3cc(C(N)CO)nn3)CC2)nc(N2CCN(C(=O)[C@H](CCC(=O)O)n3cc(C(N)[C@H](C)CC)nn3)CC2)n1 (some centres not stated) ?
TIM10 inh: inactive; V-ATPase pHluor: inactive; tim23-1 inh: inactive; tim10-1 inh: inactive; NALP3 yeast inh: inactive; NALP1 yeast inh: inactive

How did CCN1CCN(c2nc(-c3ccccn3)nc3ccccc23)CC1 do in these assays?
TIM10 inh: inactive; V-ATPase pHluor: inactive; tim23-1 inh: inactive; tim10-1 inh: inactive; NALP3 yeast inh: inactive; NALP1 yeast inh: inactive

How did CCCc1cc(=O)[nH]c(SCC(=O)NC2(C#N)CCCCC2)n1 do in these assays?
TIM10 inh: inactive; V-ATPase pHluor: inactive; tim23-1 inh: inactive; tim10-1 inh: inactive; NALP3 yeast inh: inactive

What do the screens show for `CN(C1CCCCC1)S(=O)(=O)c1ccc(NC(=O)c2ccco2)cc1`?
TIM10 inh: inactive; V-ATPase pHluor: inactive; tim23-1 inh: inactive; tim10-1 inh: 44; NALP3 yeast inh: inactive; NALP1 yeast inh: inactive; tim10-1 confirm: 29

How did COc1ccc(NS(=O)(=O)c2c(C)cc(C)cc2C)cn1 do in these assays?
TIM10 inh: inactive; V-ATPase pHluor: inactive; tim23-1 inh: inactive; tim10-1 inh: inactive; NALP3 yeast inh: inactive; NALP1 yeast inh: inactive

What do the screens show for `COc1cccc(NC(=S)NC(=O)c2cncc(Br)c2)c1`?
TIM10 inh: inactive; V-ATPase pHluor: inactive; tim23-1 inh: inactive; tim10-1 inh: 47; NALP3 yeast inh: inactive; tim10-1 confirm: inactive

What do the screens show for `O=C(Nc1ccc(Cl)cn1)c1ccccc1[N+](=O)[O-]`?
TIM10 inh: inactive; V-ATPase pHluor: inactive; tim23-1 inh: inactive; tim10-1 inh: inactive; NALP3 yeast inh: inactive; NALP1 yeast inh: inactive

Assay outcomes deposited in PubChem by several laboratories.
